Rows were chosen to be rich in hits. Some 4% of all compounds tested hit in one or more screens of this group.
Wnt act: Wnt/beta-catenin pathway activators, primary screen, cell-based, plate reader, single point | Wnt/beta-catenin reporter cell assay, activator | activation, % at 9.35 µM | hit rate 1.2% among 300,000; in the data active means activation above about 30%, passing the limit was not always enough; inconclusive means no clear call, values can overlap the other calls;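 further: 0% = neutral control wells and 100% = positive control wells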
EWS-Fli block: EWS/Fli-driven NR0B1 reporter inhibitors, primary screen, A673 cells, NR0B1 luciferase, luminescence, MLPCN library; viability-normalised; inhibition, % at 12.6 µM; hit rate 0.67% among 350,000; AID 651661, 2012;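 active means mean inhibition of at least 50% after viability correction, with every replicate also passing that limit; inconclusive means mean reaches 50% but only one of two replicates passes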;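 further: firefly luciferase signal divided by Alamar Blue viability fluorescence both relative to DMSO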
MITF TRPM1 HTS: activators of MITF-driven TRPM1 promoter reporter, primary screen, cell-based, SK-MEL-5, luciferase, single point. AID 588334, 2011. SK-MEL-5 TRPM1-promoter luciferase, 24 h; % of positive control, neutral wells = 0. activation, % at 12.5 µM. hit rate 0.75% among 300,000;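 active means mean activation of at least 80% with every replicate also reaching 80%; inconclusive means mean reaches 80% but some replicate falls short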;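 further: 0% = neutral control wells and 100% = parthenolide positive control wells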
TRPM1 prom inh: inhibitors of MITF-dependent TRPM1 promoter reporter, primary screen, cell-based, SK-MEL-5, single point, luciferase; SK-MEL-5 TRPM1 promoter luciferase, 24 h; inhibition, % at 12.5 µM; hit rate 0.83% among 330,000; AID 488899, 2010;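 active means mean inhibition across replicates of 60% or more, whatever share of single replicates reaches that level; inconclusive means some that reach 60%, reason not given; inactive means mean inhibition across replicates below 60%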
esBAF inh: Bmi1 luciferase reporter increase in mESCs, primary screen, esBAF inhibitor project, mouse ES cells, Bmi1 luciferase knock-in, single point; 24 h; 100% = twice the neutral-well signal; reporter increase, % at 12.5 µM; hit rate 2% among 350,000; AID 602393, 2012; in the data active means activation above about 40%; inconclusive means no clear call, values can overlap the other calls;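 further: 0% = median of the plate's neutral control wells and 100% = double that signal; a rise in the Bmi1 reporter signal indicates esBAF inhibition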
PAX8 inh HTS: inhibitors of PAX8-driven TPO luciferase reporter, primary screen, RMG-I cells, single concentration; SteadyGlo, 24 h; inhibition, % at 12.6 µM; hit rate 1.2% among 360,000;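 active means mean replicate inhibition at least 60% with every replicate also reaching 60%; inconclusive means only one of the two criteria is met; inactive means mean below 60% and not all replicates reaching 60%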;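 further: luciferase light reporting Pax8 driven TPO promoter activity; plate controls were median of neutral control wells for no effect and mitoxantrone controls for full effect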
esBAF Ring1 qPCR: Ring1 mRNA increase in mouse ESCs, confirmation, esBAF inhibitor project, cell-based, mouse ESC, RT-qPCR, cherry-pick. shares compounds with esBAF inh. mouse ESC E14, Ring1 mRNA RT-qPCR fold change. fold change at 33 µM. 550 tested, under 10 active. AID 743176, 2013;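 active means Ring1 gene expression raised more than 2-fold over untreated cells in both replicates at either tested dose; inconclusive means only one replicate above 2-fold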;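 further: Ring1 transcript normalised to actin housekeeping signal by TaqMan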
esBAF Fgf4 qPCR: Fgf4 mRNA decrease in mouse ESCs, confirmation, esBAF inhibitor project, cell-based, mouse ESC, RT-qPCR, cherry-pick | shares compounds with esBAF inh | mouse ESC E14, Fgf4 mRNA qPCR fold change; stronger effect = lower value | Fgf4 expression fold change at 33 µM | hit rate 4% among 550;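 active means Fgf4 expression under 0.8 fold of control in both repeat measurements at one or both tested doses; inconclusive means under 0.8 fold in just a single repeat measurement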;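 further: Fgf4 transcript normalised to actin in duplex TaqMan qPCR; cells exposed to compound for 24 h before lysis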
esBAF Bmi1 qPCR: esBAF inhibition via Bmi1 de-repression, confirmation, cell-based, RT-qPCR, mouse ESC, single point, cherry-pick; shares compounds with esBAF inh; fold change at 33 µM; AID 743180, 2013; 550 tested, under 10 active; mouse ESE14 ES cells, Bmi1 mRNA qPCR fold; stronger effect = higher value;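 active means Bmi1 expression fold change above 6 at either tested concentration, seen in replicate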
A549 tox SP: A549 cell cytotoxicity, cytotoxicity control, plate reader, single point, cherry-pick; shares compounds with esBAF inh; 550 tested, under 10 active; cell viability change % (negative = cytotoxic), % at 25 µM, hits read low; call rule not given here
HepG2 cytotox SP: HepG2 cell cytotoxicity, cytotoxicity control, plate reader, single point, cherry-pick. shares compounds with esBAF inh. stronger effect = lower value. AID 743189, 2013. hit rate 4% among 550. activity change, negative = inhibition, % at 25 µM; in the data active means activity change below about -50%
HEK293 cytotox SP: HEK293 cell cytotoxicity, cytotoxicity control, plate reader, single point, cherry-pick | shares compounds with esBAF inh | activity change, negative = inhibition, % at 25 µM, hits read low | hit rate 3% among 550; in the data active means activity change below about -38%, passing the limit was not always enough
Active calls of the source: *; u = inconclusive; x = no result shown.

SMILES | Wnt act | EWS-Fli block | MITF TRPM1 HTS | TRPM1 prom inh | esBAF inh | PAX8 inh HTS | esBAF Ring1 qPCR | esBAF Fgf4 qPCR | esBAF Bmi1 qPCR | A549 tox SP | HepG2 cytotox SP | HEK293 cytotox SP
COc1ccc(-c2nc(C#N)c(NC(C)C)o2)cc1 | 14.6 | -110.9 | 74.1 | -71.9 | 66.5* | x | 1.13 | 1.05 | 1.59 | -3.6 | -35.3 | -9.0
O=C(Cc1ccccc1)Nc1ccc2c(c1)OC1(CCCC1)O2 | 47.7* | -99.9 | 109.9* | -110.1 | 74.5* | -180.3 | 1.17 | 0.858 | 1.62 | -8.7 | -30.6 | -13.4
CS(=O)(=O)Nc1ccc2c(c1)[C@@H]1C[C@@H](CC(=O)NCc3ccc(-c4ccccc4)cc3)O[C@H](CO)[C@@H]1O2 | x | 20.4 | x | x | 17.5 | 4.8 | x | x | x | x | x | x
O=[N+]([O-])c1ccc(O)c(/C=N/NC(=S)Nc2ccc(Cl)cc2Cl)c1 | -0.7 | 10.7 | -41.7 | 43.4 | x | 19.5 | x | x | x | x | x | x
COc1cc2c(cc1OC)C(=Cc1ccc(N(C)C)cc1)C=C2 | -2.4 | -53.8 | 61.3 | -52.5 | 67.1* | -177.6 | 0.927 | 0.963 | 1.85 | -7.3 | -8.5 | 0.9
N#Cc1c(NC(=O)c2ccccc2)sc2c1CCC2 | x | x | 43.5 | -40.6 | x | x | x | x | x | x | x | x
COc1ccccc1C(=O)NCCC(=O)NC1CCC(C)CC1 (stereo not drawn) | -5.0 | -85.8 | u | -77.3 | 72.8* | -137.6 | 1.45 | 1.09 | 1.29 | -9.2 | -25.5 | -9.0
COc1cc(OC)cc(C(=O)Nc2cccc3c2CCCC3)c1 | 0.0 | 7.0 | -4.7 | 5.8 | -2.4 | -4.5 | x | x | x | x | x | x
O=C(Nc1ccccc1Cl)c1cc(=O)c2ccccc2o1 | 11.0 | -116.2 | x | -79.4 | 73.1* | -117.4 | 1.18 | 1.04 | 1.08 | -5.2 | -7.3 | -10.1
COc1ccc(CCNc2oc(COc3ccccc3F)nc2C#N)cc1OC | x | x | 5.3 | -5.0 | -7.6 | x | x | x | x | x | x | x
O=C(NCc1cccnc1)c1ccc(S(=O)(=O)N2CCCCC2)cc1 | -12.4 | x | -5.6 | 7.9 | -1.9 | x | x | x | x | x | x | x
Cc1csc(SCCN2C(=O)c3ccccc3C2=O)n1 | 16.0 | x | 74.4 | -71.4 | 65.0* | x | 1.22 | 1.02 | 1.62 | -5.9 | -0.2 | -7.1
CO[C@@H]1CC[C@H]2CCOc3c(C#N)cccc3C(=O)N(C)C[C@@H](c3ccccc3)CC(=O)N(C)C[C@@H]1O2 | x | -6.0 | x | x | 5.4 | -16.8 | x | x | x | x | x | x
COc1ccc2c3c(n(C)c2c1)[C@@H](CO)N(C(=O)c1ccccn1)CC31CCN(C(C)=O)CC1 | x | -3.3 | x | x | x | -34.3 | x | x | x | x | x | x
COc1cccc(-c2noc(C3CCCN(C(=O)CC(C)(C)C)C3)n2)c1 (stereo not drawn) | 2.3 | -28.1 | 17.7 | -16.0 | 82.8* | -70.4 | 1.23 | 1 | 1.78 | 0.2 | -25.1 | -6.5
C=CCNc1nc(Cl)nc(Nc2ccccc2)n1 | -2.2 | -76.8 | 50.0 | -50.1 | 59.5* | -83.3 | 1.19 | 0.998 | 1.11 | 3.5 | -8.8 | -10.4
COc1ccc(C(=O)Oc2ccc(/C=N/Nc3ccc(Cl)c(C(=O)O)c3)cc2OC)cc1 | 10.5 | -94.9 | 14.7 | -17.3 | -1.6 | -36.8 | x | x | x | x | x | x
CN(Cc1cccnc1)C(=O)c1cc(COc2ccc3c(c2)CCCC3)on1 | 23.5 | -49.5 | 66.3 | -65.7 | 85.7* | x | 1.27 | 0.947 | 1.59 | 1.0 | -4.9 | -41.3
CN(C)S(=O)(=O)c1cccc(C(=O)Nc2ccc(Cl)cn2)c1 | 17.2 | x | 63.5 | -60.2 | 63.2* | x | 1.23 | 0.92 | 1.39 | -1.1 | -19.0 | -0.1
CN(C)c1ccc(C=NN2CCCCCC2)cc1 | -2.9 | -61.3 | 56.3 | -58.7 | 75.2* | -33.5 | 1.22 | 0.873 | 1.26 | -6.4 | -5.2 | -4.2
C[C@@H]1CCCCO[C@H](CN(C)Cc2ccc(C(F)(F)F)cc2)[C@@H](C)CN([C@H](C)CO)C(=O)c2cc(NS(=O)(=O)c3ccc(F)cc3)ccc2O1 | x | -9.5 | x | x | -2.9 | -3.0 | x | x | x | x | x | x
CCc1nc(SCc2ccc(Br)cc2)n[nH]1 | 18.5 | -121.1 | 62.5 | -58.4 | 47.1* | -98.7 | 0.896 | 0.954 | 1.51 | -4.5 | -19.9 | -9.5
O=C1Nc2ccccc2N=C(c2ccc3c(c2)OCO3)C1N(C(=O)c1ccc2ccccc2c1)C1CC1 (stereo not drawn) | 1.0 | -107.2 | x | x | 104.8* | -119.1 | 1.01 | 1.05 | 1.21 | -2.1 | 32.7 | 3.2
CCCCCCn1c(SCCCC)nc2c1c(=O)[nH]c(=O)n2C | x | x | 6.3 | -6.0 | -8.7 | x | x | x | x | x | x | x
Cc1ccc(O)c(NC(=O)c2ccc3c(c2)C(=O)N(CC(C)C)C3=O)c1 | 20.3 | -95.0 | x | -83.9 | 57.3* | -22.4 | 1.16 | 0.937 | 1.21 | -6.6 | -30.1 | -7.0
SMILES | Wnt act | EWS-Fli block | MITF TRPM1 HTS | TRPM1 prom inh | esBAF inh | PAX8 inh HTS | esBAF Ring1 qPCR | esBAF Fgf4 qPCR | esBAF Bmi1 qPCR | A549 tox SP | HepG2 cytotox SP | HEK293 cytotox SP
Cc1cc2oc(=O)cc(CN3CCC(C)CC3)c2c(C)c1Cl | 8.4 | x | x | -57.9 | 58.8* | -23.8 | 1.05 | 0.851 | 1.43 | -20.8 | -33.8 | -21.8
CN1C(=O)c2cc(NC(=O)C3CCCCC3)ccc2OC[C@@H]2O[C@@H](CC(=O)NCCc3ccncc3)CC[C@H]21 | x | -5.3 | x | x | -0.2 | 9.7 | x | x | x | x | x | x
CCOc1ccc(C(=O)NCC(=O)OCc2c(C)noc2C)cc1OCC | -0.7 | -1.9 | 10.8 | -8.4 | x | 4.0 | x | x | x | x | x | x
Cc1nc2c(sc3nc4c(cc32)COC(C)(C)C4)c(=O)n1Cc1ccccc1 | x | x | 60.3 | -59.8 | 63.9* | x | 1.21 | 0.812 | 1.08 | 2.0 | -28.6 | -15.8
Nc1nc(-c2cccc(F)c2)cs1 | u | -45.4 | 47.1 | -42.5 | 57.5* | -62.8 | 1.17 | u | 1.64 | 0.1 | -4.0 | 6.2
CNC(=O)C[C@@H]1CC[C@H]2[C@@H](COC[C@H](O)CN2C(=O)c2ccc3c(c2)OCO3)O1 | x | x | x | x | 1.8 | x | x | x | x | x | x | x
Cc1cc(C)n(-c2nc(Nc3ccccc3)nc(-n3nc(C)cc3C)n2)n1 | -0.9 | 8.3 | 3.5 | -2.6 | -7.3 | x | x | x | x | x | x | x

Screening data: PubChem BioAssay, Broad Institute
